# Compounds with a hit are over-represented: about 2.7% of the library has one in this group of screens.
# S2 tox – cell viability loss in ATXN counter-screen | actives 0.49% (n = 400,000) | Potency, µM (top dose mostly 56.7 µM), actives largely listed as cytotoxic | S2 cells (HEK-293 line with an ATXN2-luciferase reporter) viability, CellTiter-Fluor protease fluorescence, 24 h | AID 651635; further: nearly all actives have a fitted effect of over 40% in size
# TGFb inhibitor – inhibitors of TGF-b signaling. HepG2 CAGA-GFP TGF-b/SMAD3 reporter, GFP fluorescence, 18 h; TGF-beta stimulated, 500 pg/mL final. Potency, µM (doses to about 46.1 µM), for the others: at the highest dose activity, negative = inhibition, most hits filed as inhibitors. actives 1.2% (n = 410,000). AID 588855; further: on the % scale 0 is the no-effect control and ±100 the full control effect; nearly all actives have a fitted effect of over 65% in size
#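 HEPG2 CAGA-GFP, 1000 cells/well; 2 h settle, 37 C; cpd via pin tool; TGF-b 500 pg/mL final; 18 h, 37 C; GFP imaging ex488/em500-530; %Activity normalised to -TGF-b and +DMSO controls; CRC fit, curve class.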
# ATXN2 expr inh – ATXN2 expression inhibition; HEK-293 ATXN2-luciferase reporter, luminescence, 24 h; Potency, µM (highest dose often 57 µM), without a hit: at the highest dose activity change, negative = inhibition, most hits filed as inhibitors; actives 0.72% (n = 360,000); AID 1745845; further: on the % scale 0 is the no-effect control and ±100 the full control effect; nearly all actives have a fitted effect of over 55% in size
#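 ATXN2-luciferase reporter cells (luciferase flanked by upstream and downstream ATXN2 gene portions) were treated 24 h at 37 °C with compounds at up to 57 uM. SteadyGlo luminescence gave expression; GF-AFC fluorescence gave viability.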
# 12-LOX inh – inhibitors of human 12S-lipoxygenase ALOX12 | purified 12hLO, xylenol orange hydroperoxide absorbance | Potency, µM (top dose mostly 108 µM), without a hit: top-dose activity change, negative = inhibition, usual class: inhibitors | P18054 | AID 1671190 | actives 1.1% (n = 580,000); further: on the % scale 0 is the no-effect control and ±100 the full control effect
# Target sequence (P18054 whole entry, looked up): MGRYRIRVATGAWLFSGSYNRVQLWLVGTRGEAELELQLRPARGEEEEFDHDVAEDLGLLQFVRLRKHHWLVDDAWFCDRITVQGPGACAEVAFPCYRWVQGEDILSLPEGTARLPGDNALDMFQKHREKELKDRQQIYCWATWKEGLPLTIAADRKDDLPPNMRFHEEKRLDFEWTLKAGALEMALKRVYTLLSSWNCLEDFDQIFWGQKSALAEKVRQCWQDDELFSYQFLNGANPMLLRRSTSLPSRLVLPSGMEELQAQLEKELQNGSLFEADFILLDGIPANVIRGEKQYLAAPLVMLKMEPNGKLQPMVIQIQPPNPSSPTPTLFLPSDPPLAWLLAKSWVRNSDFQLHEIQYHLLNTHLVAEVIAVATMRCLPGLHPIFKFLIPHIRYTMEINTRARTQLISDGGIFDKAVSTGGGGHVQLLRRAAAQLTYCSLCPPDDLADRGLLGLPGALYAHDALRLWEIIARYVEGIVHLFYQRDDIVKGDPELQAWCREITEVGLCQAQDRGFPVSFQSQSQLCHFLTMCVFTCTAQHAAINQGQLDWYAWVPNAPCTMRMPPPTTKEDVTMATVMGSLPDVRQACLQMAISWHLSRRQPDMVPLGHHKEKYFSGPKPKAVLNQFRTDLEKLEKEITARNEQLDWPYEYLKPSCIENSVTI
#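 Purified human 12hLO (150 nM final) in 25 mM Hepes, 0.01% Triton X-100, pH 7.0 was preincubated 15 min at room temperature with compound. Then 40 uM arachidonic acid was added, 30 min. Hydroperoxide was read by Fe-XO absorbance ratio 573/405 nm.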
# HepG2 tox – kills HepG2 cells in TGF-b inhibitor counter-screen; HepG2 CAGA-GFP viability, ATP luminescence, 18 h; Potency, µM (top dose mostly 46.1 µM), without a hit: top-dose activity change, negative = cytotoxicity, most hits filed as cytotoxic; actives 0.76% (n = 410,000); AID 588856
#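 HepG2 CAGA-GFP cells (1000/well, DMEM with 1% FBS) received compound, then TGF-beta at 500 pg/mL final, and were incubated 18 hours at 37 degrees C. Viability was read by CellTiter-Glo luminescence. Media-only wells were set as complete cell-killing and DMSO as no toxicity.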
# The depositor's hits bear a star; i = inactive; ? = inconclusive; · = no result shown; ! = a repeat was not active; [ ] = remark or other dose. The call rests on the fitted dose curve; in most records, active means well fitted curve in the direction sought with a large enough effect; inconclusive means small, poorly fitted or top-dose-only effect, or another doubt; inactive means no such curve, though single readings can be large; an effect the other way counts as inactive or inconclusive. Potency means the concentration at half of the fitted maximal effect.
SMILES,S2 tox,TGFb inhibitor,ATXN2 expr inh,12-LOX inh,HepG2 tox
NC(=O)COc1ccc(C(=O)/C=C2/C(=O)Nc3ccccc32)cc1,i,?,4.0%,-6.8%,-27.4%
O=C1OCC(CC2=C(O)C(=O)OC2)=C1O,i,-1.8%,19.4%,-8.5%,2.1%
NC(=Nc1nc(-c2ccccn2)cc2ccccc12)c1ccccn1,?,-62.2%,0.316µM*,?,-60.3%
Cc1nn(C)cc1C(=O)N1C[C@@H](CO)[C@H](c2ccncc2)C1,·,·,·,50.1µM*,·
Cc1nc2ccccc2c(C)c1CC(=O)N1CCC(C(=O)N2CCCCC2)CC1,·,·,·,-41.4%,·
Oc1ccccc1/C=N/NC(=S)NC1CC2C=CC1C2 (stereo not given),i,?,-37.2%,?,-161.3%
CN(C)CCOc1ccc2c(c1)C(=O)C(=Cc1ncc([N+](=O)[O-])n1C)C2,?,1.41µM*,·,?,-79.9%
O=S(=O)(c1ccc(-c2cnc(C3CC3)o2)cc1)N1CCN(c2ccc(F)cc2)CC1,i,?,-1.7%,-12.6%,-28.1%
COC(=O)c1ccc(C)c(NC(=O)COc2ccc3c(C)cc(=O)oc3c2)c1,·,·,·,5.0%,·
Cc1ccc2nc(CO[C@H]3CN(c4ccc(C#N)cn4)C[C@H]3F)[nH]c2c1,·,·,·,14.1µM*,·
N#Cc1ccc(NC(=O)CNc2cc(S(=O)(=O)N3CCCCC3)ccc2N2CCCCC2)cc1,·,·,·,15.8µM*,·
COCCNC(=O)C1(C)CCCN(CCC(=O)c2ccc(Br)cc2)C1 (stereo not given),?,15.8µM*,-23.1%,-14.6%,12.6µM*
S=C(NCCc1ccccc1)Nc1ccc(Cl)cc1NC(=S)NCCc1ccccc1,·,·,·,17.8µM*,·
CCS(=O)(=O)c1ccc(NCc2cccc(F)c2)cc1,·,·,·,-29.1%,·
COc1cc(OC)c(C2CC(=O)N3CN(c4ccc(C)cc4)CSC3=C2C#N)cc1OC (stereo not given),i,3.1%,0.0%,7.3%,7.8%
CC(C)(C)C1CCc2c(sc(NC(=O)CCC(=O)O)c2C(=O)Nc2ccccc2C(F)(F)F)C1 (stereo not given),·,?,·,-1.0%,15.8µM*
COC(=O)C(C)Sc1nc(C)nc2c1c(=O)n(C)c(=O)n2CC(C)C (stereo not given),·,·,·,-6.1%,·
CCc1cc(C(=O)NNC(=O)CCl)sc1C,28.2µM*,1.4%,·,23.2%,-31.0%
Cc1cc(C)n(-c2nnc(Nc3ccc(C)c(Cl)c3)c3ccccc23)n1,i,10µM*,-5.1%,-9.0%,-21.1%
COc1ccc(F)cc1C(=O)C(=O)O,·,·,·,8.91µM*,·
COc1ccc(CN(C(=O)c2cccc(F)c2)C2CC2)c(OC)c1,·,·,·,23.0%,·
O=C(Nc1cccc(OC(F)(F)F)c1)C1Cc2c(-c3ccccc3Oc3ccccc3)ccnc2O1 (stereo not given),i,11.2µM*,-23.6%,-6.8%,-32.0%
Cc1cc2c(C)cc(=O)[nH]c2cc1NC(=O)CCl,11.2µM*,?,·,?,-66.1%
CC(C)(C)c1ccccc1NC(=O)CSc1ncnc2ccccc12,·,·,·,2.6%,·
O=C(CN1CCN(c2ccccc2)CC1)Nc1oc2ccccc2c(=O)c1-c1ccc(F)cc1,·,·,·,7.6%,·
SMILES,S2 tox,TGFb inhibitor,ATXN2 expr inh,12-LOX inh,HepG2 tox
C#CC(C)(C)NS(=O)(=O)c1cc(-c2nnc(Nc3ccc(C)cc3)c3ccccc23)ccc1C,i,12.6µM*,-8.2%,-17.5%,8.2%
O=c1cc(-c2ccc(OCc3ccccc3)cc2)oc2cc(OCc3ccccc3)cc(OCc3ccccc3)c12,i,-21.0%,20.2%,35.5µM*,-1.7%
C[C@H]1CCC/C=C/[C@@H]2C[C@H](O)C[C@H]2[C@H](O)[C@H](S(=O)c2ccc(O)cc2)CC(=O)O1 (stereo not given in full),?,0.126µM*,?,39.8µM*,-45.7%
Cc1ccc(S(=O)(=O)/N=C2/NC(=O)/C(=C\c3ccco3)S2)cc1,?,?,-11.5%,?,-7.1%
CCOc1cc(CNC(=O)c2ncoc2-c2ccc(OC)cc2)cc(OCC)c1OCC,·,·,·,0.4%,·
Cc1ccccc1-c1cnc2[nH]cc(CC(=O)NCCN(C)C)c2c1,·,·,·,-20.9%[176 µM],·
O=C(C=Cc1ccco1)c1ccc2ccccc2c1,?,-29.9%,41.9%,17.8µM*,-23.9%
CC[C@](N)(CCC(=O)O)C(=O)O,·,·,·,2.82µM*!,·
COc1ccc(S(=O)(=O)N2CCCC2C(=O)Nc2nnc(-c3cccnc3)s2)cc1 (stereo not given),i,-23.0%,6.5%,39.8µM*,-5.8%
CN(C(=O)c1ccc2ncsc2c1)C1CCCCC1,·,·,·,6.0%,·
Cc1cc(C)c(C(=O)COC(=O)c2n[nH]c(=O)c3ccccc23)c(C)c1,·,·,·,1.8%,·
COCCNc1nc(NCCOC)c2sc(-c3ccccc3)cc2n1,i,-1.9%,-17.0%,-12.1%,-29.0%
CN(C)CC(NCc1cccc(C#N)c1)c1ccccc1 (stereo not given),·,·,·,5.1%,·
Cc1nc(-c2ccccc2F)sc1C(=O)N1CCC(C(=O)O)CC1,·,·,·,0.9%,·
CCO[C@H]1OC(C(=O)NCc2ccccc2)=C[C@@H](c2ccc(C(F)(F)F)cc2)[C@@H]1CCCO,?,?,?,1.3%,-1.5%
COc1cc(OC)c(C(=O)N2CCC(C(=O)c3ccc4c(c3)OCCO4)CC2)cc1OC,·,·,·,14.6%,·
COc1ccc(CNC(=O)CSc2cc(C)c3ccc(OC)cc3n2)cc1,·,·,·,-1.9%,·
CCOC(=O)c1ccc(N2C(=O)c3[nH]nc(-c4ccc(C)cc4)c3C2c2ccc(O)cc2)cc1 (stereo not given),?,?,?,-24.8%,-52.6%
CC(C)CN1C(=O)c2cccn2CC1C(=O)NCCN1CCCCC1 (stereo not given),·,·,·,40.6%,·
CN(C)CCNc1ncnc2c1sc1nc(-c3ccccc3)c3c(c12)CCCC3,·,?,31.6µM*,?,14.1µM*
COc1ccc(-c2cc(C(=O)OC(C)C)c3ccccc3n2)cc1,·,·,·,-13.9%,·
CCOC(=O)[C@]12Cc3c(cc(OC)c(OC)c3OC)[C@H]1N(C1CCCCC1)C(=O)c1cc(OC)ccc12,14.1µM*,·,?,?,·
C#CCOCCOCCOCCNc1nc(N2CCOCC2)nc(N2CCN(C(=O)[C@H](CCCCN)n3cc(CCCC)nn3)CC2)n1,i,5.0%,6.0%,35.5µM*,2.1%
Cc1cccc2sc(N(CCCN(C)C)C(=O)COc3ccc(Cl)cc3)nc12,i,-25.1%,-37.6%,?,22.4µM*
